# Measurements as given in ChEMBL document CHEMBL4513216, “Probing the Open Global Health Chemical Diversity Library for Multistage-Active Starting Points for Next-Generation Antimalarials” (ACS Infect Dis, 2020).
# About 8,600 (12%) of roughly 69,000 compounds showed an effect of 50% or more. The full list was thinned out, with strong results kept by preference.
# Test system: Plasmodium berghei
# Assay: Screen against P. berghei liver stage (PbLuc), transformed with Luciferase, at 10uM
# Assay type: functional, HepG2
# Conditions: tested at 10 uM
row,SMILES,INHIBITION [%]
1,Cc1ccnc(C(Nc2nccc(-c3ccc(C)nc3C)n2)C2CC2)c1 (stereo not given),41.3
2,COc1ccc(-c2nccnc2C2CCN(C(C)=O)CC2)cc1,40.9
3,Cc1nc(C)c(CC(=O)N2CCC(c3ccn4nccc4n3)CC2)s1,4.13
4,CCCS(=O)(=O)NCc1cccnc1Oc1ccc(C)c(F)c1F,50.3
5,O=C(COCc1ccccc1)N1CCCC(OCc2cccnc2)C1 (stereo not given),0.348
6,CCNC(=O)N1CCc2ccc(NC(=O)NCCOCC)cc21,-26.8
7,CCNC(=O)CCc1c(C)nc2cc(O)nn2c1C,55.9
8,OCc1cccc(OCc2ccon2)c1,36.8
9,CC(=O)N(C)C1CCN(C(=O)c2cccc3c2ccn3C)CC1,9.63
10,Cc1ccccc1C(O)c1ccncc1 (stereo not given),1.95
11,Cc1cc(NCc2cc3n(n2)CCCN(S(C)(=O)=O)C3)ncn1,-9.86
12,O=S(=O)(c1ccccc1)N1CCCC1c1cc[nH]n1 (stereo not given),18.9
13,O=C(CCn1ncc2ccccc21)N1CCCC(Cc2cccnc2)C1 (stereo not given),53
14,Cc1cc(CN2CCN(C(=O)NCc3ccc(C)s3)CC2)no1,18.6
15,Cn1nc(C2CCCNC2)c2c(C(=O)NC3CC3)cc(C3CC3)nc21 (stereo not given),52.4
16,Cc1ccc(C(=O)N2CCc3ncc(Cn4cccn4)n3CC2)o1,16.4
17,CNC(=O)N1C[C@@H]2C[C@H](C(=O)Nc3ccccc3)[C@H](C1)O2,62
18,CC(NC(=O)NCCCN(C)S(C)(=O)=O)c1cccc(Cl)c1 (stereo not given),-15.8
19,c1coc(CN2CCc3nnc(COc4cncnc4)n3CC2)c1,10.6
20,Cc1nccn1-c1cc(CNC(=O)CC2CCCO2)ccn1 (stereo not given),30.6
21,N#Cc1cnc(N2CCC3(CC2)OCCO3)nc1N,1.61
22,CC1(C)CC(NC(=O)c2cnn(-c3ccccc3F)c2N)CC(C)(C)N1,-33
23,CN1CC(=O)N(C2CCC2)Cc2c(NC3CCNCC3)ncnc21,20.9
24,CN1CCN(c2ccc(F)cc2NC(=O)NCCn2ccnc2)CC1,37.9
25,Cc1ccc(-c2nnc(SCC(=O)O)n2-c2ccc(C)cc2)cc1,33.5
26,COc1cccc2c1N(CC(=O)Nc1ccc(Br)cn1)CCC2,66.7
27,CCN1CCCC(NC(=O)c2ccc(C)[nH]c2=O)C1 (stereo not given),55.5
28,CC(c1cccc(-c2ncc(C#N)c(N)n2)c1)N(C)C (stereo not given),-0.996
29,Cc1cc(CN2CCCC2c2c(C)nn(C)c2Cl)on1 (stereo not given),47
30,Cc1cnn(C2CN(CC(O)c3ccc4c(c3)OCCO4)C2)c1 (stereo not given),23.2
